Some test systems named below: DU-145 prostate; K-562 leukemia; MALME-3M melanoma; MDA-MB-231 breast; RXF 393 renal; SF-268 CNS; SF-295 CNS; SF-539 CNS; UACC-257 melanoma; M14 melanoma.
Common to all, as to assay: NCI-60 one-dose screen, 48 h (100 = growth as untreated, 0 = no growth, -100 = all killed)
What all share (conditions): 10 µM unless noted

Compounds without any hit were thinned out: in the full panel of roughly 83,000, 20% have a hit.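 Step 1: grow cells in 96-well plates. Step 2: add test compound at a single concentration. Step 3: incubate 48 h. Step 4: record percent growth.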 Unmarked numbers belong to inactive results. Calls of active or inactive are those of the source. How the source made its calls: active means growth percent below 10; inactive means the rest.

On to `CN(C)Cc1ccc(NC(=O)c2cncc(C#Cc3cnc(N)c4ncccc34)c2)cc1F`, for which the growth in the test on DU-145 prostate is 86.8%; with K-562 leukemia, -4.46% (active); with MALME-3M melanoma, 65.6%; in the test with MDA-MB-231 breast it was -73.1% (active); in the test with RXF 393 renal, 40.1%; in the test with SF-268 CNS, 94%. Besides, the growth is 95.9% with SF-295 CNS, 95.4% in the test with SF-539 CNS, 88.7% in the test with UACC-257 melanoma and -84.5% (active) in the test with M14 melanoma.

For `O=C(O)/C(=C\c1ccc(Cl)cc1)c1ccc(Cl)cc1`, the growth in the test on DU-145 prostate was 107%; with K-562 leukemia, 43.8%; with MALME-3M melanoma it was 81.5%; in the test on MDA-MB-231 breast, 92.9%; with RXF 393 renal, 78.8%; in the test with SF-268 CNS, 96.5%. Also, the growth in the test on SF-295 CNS is 118%; in the test on SF-539 CNS, 95.2%; with UACC-257 melanoma it was 85.8%; with M14 melanoma it was 95.8%.

For `COC(C(=O)[C@@H](O)[C@@H](C)O)[C@@H]1Cc2cc3cc(O[C@H]4C[C@@H](O[C@H]5C[C@@H](O)[C@H](O)C(C)O5)[C@H](O)C(C)O4)c(C)c(O)c3c(O)c2C(=O)[C@H]1O[C@H]1C[C@@H](O[C@H]2C[C@@H](O[C@H]3C[C@@H](O)[C@H](OC)C(C)O3)[C@@H](O)C(C)O2)[C@H](O)C(C)O1` (stereo not given in full), the growth was 12% in the test with DU-145 prostate; 5.99% (active) with K-562 leukemia; -30.7% (active) in the test on MALME-3M melanoma; 17.2% in the test with MDA-MB-231 breast; -55.4% (active) in the test with RXF 393 renal; 14.2% in the test on SF-268 CNS. The growth in the test with SF-295 CNS is 8.2% (active); in the test on SF-539 CNS, -23.6% (active); in the test with UACC-257 melanoma, -21.7% (active); with M14 melanoma, -17.9% (active).

As for `Cn1cc(-c2nonc2-c2c[nH]c3ccc(Br)cc23)c2cc(Br)ccc21`, the growth was 23.2% in the test on DU-145 prostate; 7.65% (active) in the test with K-562 leukemia; 39.9% with MALME-3M melanoma; 31.9% in the test with MDA-MB-231 breast; 18.2% in the test with RXF 393 renal; 37.8% in the test with SF-268 CNS. Besides, the growth in the test on SF-295 CNS was 22.4%; in the test on SF-539 CNS, 46%; in the test on UACC-257 melanoma, 66.8%; with M14 melanoma, 42.7%.

Turning to `Cc1ccc(-c2nc(/C=C3/C(=O)Nc4ccccc43)c3ccccn23)cc1`, the growth with DU-145 prostate is -16.3% (active); in the test with K-562 leukemia it was 81.5%; in the test with MALME-3M melanoma, 116%; with MDA-MB-231 breast, 85.2%; with RXF 393 renal, 38.2%; in the test with SF-268 CNS, 88%. The growth in the test on SF-295 CNS was 91.9%; with SF-539 CNS, 94.8%; in the test with UACC-257 melanoma, 102%; in the test with M14 melanoma it was 92.3%.

As for `O=C(CCC(=O)N/N=C/c1ccccc1O)N/N=C/c1ccccc1O`, the growth with DU-145 prostate is 48.4%; in the test with K-562 leukemia, 40.4%; with MALME-3M melanoma, 62.5%; with MDA-MB-231 breast, 49%; in the test on RXF 393 renal it was 58.9%; with SF-268 CNS, 33.2%. Also, the growth with SF-295 CNS was 89.6%; in the test on SF-539 CNS, 30%; in the test on UACC-257 melanoma, 76%; in the test on M14 melanoma, 36.4%.

Consider `CN(C)CCNc1nc2c3cc(Cl)ccc3nn2c2ccccc12`, for which the growth was 54.3% in the test with DU-145 prostate; 46.5% in the test with K-562 leukemia; 42% with MALME-3M melanoma; 46.8% in the test on MDA-MB-231 breast; 4.75% (active) in the test on RXF 393 renal; 45.7% with SF-268 CNS. The growth with SF-295 CNS was 26.9%; in the test with SF-539 CNS it was 36.8%; with UACC-257 melanoma it was 52.5%; in the test on M14 melanoma, 62.1%.

On to `COc1cc(-c2nc(SCC(C)C)nc(Nc3cccc4ccccc34)c2C#N)cc(OC)c1OC`, for which the growth with DU-145 prostate was 94.4%; in the test on K-562 leukemia, 57%; with MALME-3M melanoma, 87.7%; in the test with MDA-MB-231 breast, 57.1%; in the test on RXF 393 renal it was 119%; in the test on SF-268 CNS, 92.6%. In addition, the growth is 101% in the test on SF-295 CNS, 101% with SF-539 CNS, 106% in the test on UACC-257 melanoma and 103% with M14 melanoma.

`O=C(Cn1c(-c2ccc([N+](=O)[O-])cc2)nc2ccccc21)NNC(=O)c1cccnc1`: the growth in the test with DU-145 prostate was 90.3%; in the test on K-562 leukemia it was 63.4%; in the test with MALME-3M melanoma, 105%; in the test with MDA-MB-231 breast, 92.4%; in the test on RXF 393 renal, 98.7%; in the test with SF-268 CNS it was 89.2%. Moreover, the growth is 83.4% in the test on SF-295 CNS, 88.9% with SF-539 CNS, 86.7% in the test with UACC-257 melanoma and 91% with M14 melanoma.

In the case of `CCN1C(=O)N(CC)C2C1NN=c1s/c(=C\c3cccc([N+](=O)[O-])c3)c(=O)n12` (stereo not given), the growth was 8.55% (active) in the test on DU-145 prostate; 10.5% in the test on K-562 leukemia; 47.4% in the test on MALME-3M melanoma; 12.4% with MDA-MB-231 breast; 31.4% in the test with RXF 393 renal; 54% in the test with SF-268 CNS. Also, the growth with SF-295 CNS is 15%; in the test on SF-539 CNS, -4.28% (active); in the test on UACC-257 melanoma it was 59.7%; with M14 melanoma, 12.2%.

Turning to `CCOC(=O)c1c(C)nc2c(c1N)CC(=O)N2Cc1cc(F)cc(Cl)c1`, the growth was 94.5% in the test on DU-145 prostate; 95.2% with K-562 leukemia; 108% in the test with MALME-3M melanoma; 87.5% in the test with MDA-MB-231 breast; 92.4% with RXF 393 renal; 95.8% in the test on SF-268 CNS. The growth in the test on SF-295 CNS is 85.9%; in the test on SF-539 CNS, 94.2%; in the test on UACC-257 melanoma, 82%; with M14 melanoma, 101%.

For the compound `COc1ccc(C(=O)Nc2ncc(Cc3ccc(F)cc3)s2)cc1`, the growth in the test with DU-145 prostate was 16.2%; in the test with K-562 leukemia, 8.46% (active); with MALME-3M melanoma, 60.2%; in the test with MDA-MB-231 breast, 29.6%; with RXF 393 renal, 7.03% (active); with SF-268 CNS, 50.6%. Moreover, the growth in the test on SF-295 CNS was 9.8% (active); in the test with SF-539 CNS, -9.59% (active); with UACC-257 melanoma, 56%; in the test on M14 melanoma it was 16.4%.

The values above are taken from PubChem BioAssay (NCI).
